Measurements: article PMC11062922 (Nature Chemical Biology, 2023)
Like-named read-outs stand apart in the source and are kept apart here.

Columns and labels:
CAMK2G = system: CAMK2G; design: species or system human, MV4-11 + K-562 + COLO205 + SK-N-BE2 + OVCAR-8; conditions: read-out: apparent Kd, compound concentrations: 100 nM and 1000 nM (sheet 'Samples'), n = 1
BMPR1B = system: BMPR1B; design: species or system human, MV4-11 + K-562 + COLO205 + SK-N-BE2 + OVCAR-8; conditions: read-out: apparent Kd, n = 1
MAP3K4 = system: MAP3K4; design: species or system human, MV4-11 + K-562 + COLO205 + SK-N-BE2 + OVCAR-8; conditions: read-out: apparent Kd, n = 1
WEE1 = system: WEE1; design: species or system human, MV4-11 + K-562 + COLO205 + SK-N-BE2 + OVCAR-8; conditions: read-out: apparent Kd, n = 1
FES = system: FES; design: species or system human, MV4-11 + K-562 + COLO205 + SK-N-BE2 + OVCAR-8; conditions: read-out: apparent Kd, compound concentrations: 100 nM and 1000 nM (sheet 'Samples'), n = 1
GRK6 = system: GRK6; design: species or system human, MV4-11 + K-562 + COLO205 + SK-N-BE2 + OVCAR-8; conditions: read-out: apparent Kd; compound concentrations: 100 nM and 1000 nM (sheet 'Samples'), CATDS: 6.7200037487984698E-3; n = 1
ACAD8 = system: ACAD8; design: species or system human, MV4-11 + K-562 + COLO205 + SK-N-BE2 + OVCAR-8; conditions: read-out: apparent Kd; compound concentrations: 100 nM and 1000 nM (sheet 'Samples'), CATDS: 3.4609202589527301E-3; n = 1
BMPR2 = system: BMPR2; design: species or system human, MV4-11 + K-562 + COLO205 + SK-N-BE2 + OVCAR-8; conditions: read-out: apparent Kd; compound concentrations: 100 nM and 1000 nM (sheet 'Samples'), CATDS: 4.3596889964012502E-3; n = 1
CDK13 = system: CDK13; design: species or system human, MV4-11 + K-562 + COLO205 + SK-N-BE2 + OVCAR-8; conditions: read-out: apparent Kd, compound concentrations: 100 nM and 1000 nM (sheet 'Samples'), n = 1
LIMK1 = system: LIMK1; design: species or system human, MV4-11 + K-562 + COLO205 + SK-N-BE2 + OVCAR-8; conditions: read-out: apparent Kd, compound concentrations: 100 nM and 1000 nM (sheet 'Samples'), n = 1
MAP2K6 = system: MAP2K6; design: species or system human, MV4-11 + K-562 + COLO205 + SK-N-BE2 + OVCAR-8; conditions: read-out: apparent Kd; compound concentrations: 100 nM and 1000 nM (sheet 'Samples'), CATDS: 4.6544489898713796E-3; n = 1
MST1R = system: MST1R; design: species or system human, MV4-11 + K-562 + COLO205 + SK-N-BE2 + OVCAR-8; conditions: read-out: apparent Kd; compound concentrations: 100 nM and 1000 nM (sheet 'Samples'), CATDS: 4.6001362310290703E-3; n = 1
NEK3 = system: NEK3; design: species or system human, MV4-11 + K-562 + COLO205 + SK-N-BE2 + OVCAR-8; conditions: read-out: apparent Kd; compound concentrations: 100 nM and 1000 nM (sheet 'Samples'), CATDS: 4.0159133314047798E-3; n = 1
SIK3 = system: SIK3; design: species or system human, MV4-11 + K-562 + COLO205 + SK-N-BE2 + OVCAR-8; conditions: read-out: apparent Kd, compound concentrations: 100 nM and 1000 nM (sheet 'Samples'), n = 1
VDAC3 = system: VDAC3; design: species or system human, MV4-11 + K-562 + COLO205 + SK-N-BE2 + OVCAR-8; conditions: read-out: apparent Kd; compound concentrations: 100 nM and 1000 nM (sheet 'Samples'), CATDS: 4.6944952504306397E-3; n = 1
ILK = system: ILK; design: species or system human, MV4-11 + K-562 + COLO205 + SK-N-BE2 + OVCAR-8; conditions: read-out: apparent Kd; compound concentrations: 100 nM and 1000 nM (sheet 'Samples'), CATDS: 0.188303369583949; n = 1
CDK1_CycB1 = conditions: Highest Assay Concentration (M): 9.9999999999999995E-7
CK2alpha1 = conditions: Highest Assay Concentration (M): 9.9999999999999995E-7
CK2alpha2 = conditions: Highest Assay Concentration (M): 9.9999999999999995E-7
CLK2 = system: CLK2; design: species or system human, MV4-11 + K-562 + COLO205 + SK-N-BE2 + OVCAR-8; conditions: read-out: apparent Kd, n = 1
[1] = compound concentrations:100 nM and 1000 nM (sheet 'Samples')

Compound `CN(c1ccc(NC(=O)N2CCN(CCCN3CCOCC3)CC2)cc1)c1ccnc(Nc2ccc(CS(C)(=O)=O)cc2)n1.Cl` [GW830899A] has a potency estimated from few doses (CAMK2G; CATDS: 3.6233110942478698E-2) of 457 nM.
Work on `CNC(=O)c1ccccc1Nc1nc(Nc2ccc(N3CCOCC3)cc2)ncc1Cl.Cl` [GSK1576028A] yielded a potency estimated from few doses (BMPR1B; [1]) of 429 nM, a potency estimated from few doses (MAP3K4; [1]) of 1690 nM and a potency estimated from few doses (WEE1; [1]) of 20.5 nM.
Work on `O=C1N=C(NCCc2ccc(Cl)cc2)S/C1=C\c1ccc2ncccc2c1` [RO4498479-000] yielded a potency estimated from few doses (FES; CATDS: 7.5853712865523596E-3) of 1210 nM and a potency estimated from few doses (GRK6) of 1960 nM.
With `Cn1ncc2c(N)ncnc21` [SKF-18267] the potency estimated from few doses (ACAD8) was 2010 nM, the potency estimated from few doses (BMPR1B; compound concentrations: 100 nM and 1000 nM (sheet 'Samples'), CATDS: 8.9058122855820206E-3) was 311 nM and the potency estimated from few doses (BMPR2) was 1090 nM. For the same compound, the potency estimated from few doses (CAMK2G; CATDS: 7.7542498365532697E-3) was 382 nM, the potency estimated from few doses (CDK13; CATDS: 3.42159578661501E-3) was 2090 nM and the potency estimated from few doses (FES; CATDS: 5.1575309929755304E-3) was 766 nM. It also gave a potency estimated from few doses (LIMK1; CATDS: 4.4629455520233396E-3) of 1030 nM, a potency estimated from few doses (MAP2K6) of 943 nM and a potency estimated from few doses (MAP3K4; compound concentrations: 100 nM and 1000 nM (sheet 'Samples'), CATDS: 4.0015325722358502E-3) of 1340 nM. For the same compound, the potency estimated from few doses (MST1R) was 967 nM, the potency estimated from few doses (NEK3) was 1320 nM and the potency estimated from few doses (SIK3; CATDS: 3.59529212961178E-3) was 1790 nM. For the same compound, the potency estimated from few doses (VDAC3) was 926 nM and the potency estimated from few doses (WEE1; compound concentrations: 100 nM and 1000 nM (sheet 'Samples'), CATDS: 4.2054880043609797E-3) was 1180 nM.
`O=C1N=C(Nc2ccccc2)S/C1=C\c1ccc2ncccc2c1` [RO4493940-000] gave a potency estimated from few doses (ILK) of 1500 nM, an IC50 (CDK1_CycB1) of 2.88e-06 M and an IC50 (CK2alpha1) of 6.67e-08 M. The IC50 (CK2alpha2) was 5.11e-08 M.
`Cl.Cl.NCC(C(=O)Nc1cc(Br)c(-c2ccnc3[nH]ccc23)s1)c1ccccc1.NCC(C(=O)Nc1cc(Br)c(-c2ccnc3[nH]ccc23)s1)c1ccccc1` (centres unmarked) [GSK1269851A] gave a potency estimated from few doses (CLK2; [1]) of 730 nM.
Compound `Clc1cc(Cl)cc(Nc2ccnc(Nc3cc(Cl)cc(Cl)c3)n2)c1` [GSK175726A] has a potency estimated from few doses (CLK2; compound concentrations: 100 nM and 1000 nM (sheet 'Samples'), CATDS: 1.2027926669680101E-2) of 432 nM.
`COc1cc(Nc2ncc3c(C)nc(-c4cc5ccccc5[nH]4)n3n2)cc(OC)c1OC` [GW869516X] was tested, and the IC50 (CDK1_CycB1) was 1.97e-06 M, the IC50 (CK2alpha1) was 8.51e-08 M and the IC50 (CK2alpha2) was 3.37e-08 M.
With `COc1ccc(Nc2ncc(C#N)c(Nc3ccccc3C(N)=O)n2)cc1N1CCN(C)CC1.Cl` [GSK1558669A] the potency estimated from few doses (FES; CATDS: 8.0815646455300594E-3) was 387 nM, the potency estimated from few doses (LIMK1; CATDS: 6.2092464562502302E-3) was 1380 nM and the potency estimated from few doses (MAP3K4; compound concentrations: 100 nM and 1000 nM (sheet 'Samples'), CATDS: 1.60153050048602E-2) was 57.9 nM. For the same compound, the potency estimated from few doses (SIK3; CATDS: 6.59336570259887E-3) was 968 nM and the potency estimated from few doses (WEE1; compound concentrations: 100 nM and 1000 nM (sheet 'Samples'), CATDS: 4.3913811824171201E-2) was 10.4 nM.
For `Cc1cccc2c(-c3ccncn3)c(-c3ccc(F)cc3)nn12` [GW515532X], the potency estimated from few doses (CDK13; CATDS: 0.21960096407146401) was 1800 nM.
For `O=C1NC(=O)/C(=C/c2ccc3ncccc3c2)S1` [RO4603632-000], the IC50 (CDK1_CycB1) was 8.37e-06 M, the IC50 (CK2alpha1) was 5.79e-07 M and the IC50 (CK2alpha2) was 3.72e-07 M.
